# Assay results as given in PubChem BioAssay AID1117283 (Broad Institute, 2014).
# Potency and affinity values are given separately. Active and inactive are the calls of the source.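 How the source made its calls: active means fluorescent signal decreased by at least 40%; inconclusive means no clear call, values can overlap the other calls; inactive means the rest, including activity opposite to the expected direction.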
# Assay: fibronectin fibrillogenesis inhibitors in fibroblasts, dose response, AH1F cells, Alexa488-fibronectin fluorescence, cherry-pick, set 2 (AID 1117283);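 further: AH1F fibroblasts given Alexa488-labelled fibronectin at 24 nM final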
# Conditions: Alexa488-fibronectin deposition fluorescence, overnight; series mostly up to 35 µM
row,SMILES,outcome
1,CO[C@@H]1CN(C)C(=O)c2ccc(NC(=O)c3ccc(-c4ccccc4)cc3)cc2OC[C@@H](C)NC[C@@H]1C,inactive
2,CO[C@@H]1CN(C)C(=O)c2cc(NC(=O)Nc3cc(Cl)cc(Cl)c3)ccc2OC[C@H](C)NC[C@H]1C,inactive
3,C[C@@H]1CN([C@@H](C)CO)C(=O)c2cc(NC(=O)CCCN(C)C)ccc2O[C@H]1CN(C)Cc1ccc(-c2ccccc2)cc1,inactive
